Read-out in assay [1]: Tissue plasminogen activator (tPA), PLAT (gene 5327)
The assay can be described thus: BSK_BE3C_tPA: BioMAP Diversity Plus: BE3C Assay for Tissue plasminogen activator (tPA) Biomarker Activity (AID 2283041).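 On outcome: tPA level quantified by ELISA one day after compound addition.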 The following applies: primary human bronchial epithelial cells; actives raise or lower the signal. Put shortly:
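Using human lung primary bronchial epithelial cells, tPA was measured by ELISA 24 h after dosing; data fitted relative to DMSO.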

Read-out in assay [2]: Interleukin-8 (IL8), CXCL8 (gene 3576)
The assay can be described thus: BSK_CASM3C_IL8: BioMAP Diversity Plus: CASM3C Assay for Interleukin-8 (IL8) Biomarker Activity (AID 2283042).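 Further: IL-8 protein level quantified by ELISA.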 The following applies: primary human coronary artery smooth muscle cells; actives raise or lower the signal.

Read-out in assay [3]: Human Leukocyte Antigen - DR isotype (HLADR), HLA-DRA (gene 3122)
The assay can be described thus: BSK_CASM3C_HLADR: BioMAP Diversity Plus: CASM3C Assay for Human Leukocyte Antigen - DR isotype (HLADR) Biomarker Activity (AID 2283043).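 Further: cell-surface HLA-DR protein level quantified by ELISA.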 Conditions: primary human coronary artery smooth muscle cells; actives raise or lower the signal.

Read-out in assay [4]: Macrophage colony-stimulating factor (MCSF), CSF1 (gene 1435)
Description: BSK_CASM3C_MCSF: BioMAP Diversity Plus: CASM3C Assay for Macrophage colony-stimulating factor (MCSF) Biomarker Activity (AID 2283044).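 Further: M-CSF protein amount quantified by ELISA after 24 h exposure.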 The following applies: primary human coronary artery smooth muscle cells; actives raise or lower the signal.

Read-out in assay [5]: Low-density lipoprotein receptor (LDLR), LDLR (gene 3949)
Description: BSK_CASM3C_LDLR: BioMAP Diversity Plus: CASM3C Assay for Low-density lipoprotein receptor (LDLR) Biomarker Activity (AID 2283045).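 Further: LDLR protein level on the cell surface quantified by ELISA.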 Conditions: primary human coronary artery smooth muscle cells; actives raise or lower the signal.

Read-out in assay [6]: Monocyte Chemoattractant Protein-1 (MCP1), CCL2 (gene 6347)
The assay can be described thus: BSK_CASM3C_MCP1: BioMAP Diversity Plus: CASM3C Assay for Monocyte Chemoattractant Protein-1 (MCP1) Biomarker Activity (AID 2283046).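 Further: MCP-1 level quantified by ELISA 24 h after dosing.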 The following applies: primary human coronary artery smooth muscle cells; actives raise or lower the signal.

Assay [7] is described as follows: BSK_CASM3C_Proliferation: Cell Proliferation Assessment in the BioMAP Diversity Plus: CASM3C Assay (AID 2283047).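 Further: sulforhodamine B total protein stain as relative cell number at 560 nm; sub-confluent cells exposed 48 h before staining; fitted both ways against DMSO so gain or loss of cell number.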 The following applies: primary human coronary artery smooth muscle cells.
Read-out in assay [8]: Monokine induced gamma interferon (MIG), CXCL9 (gene 4283)
The assay can be described thus: BSK_CASM3C_MIG: BioMAP Diversity Plus: CASM3C Assay for Monokine induced gamma interferon (MIG) Biomarker Activity (AID 2283048).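 Further: MIG protein level measured by ELISA.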 The following applies: primary human coronary artery smooth muscle cells; actives raise or lower the signal.

Read-out in assay [9]: serum amyloid A (SAA), SAA1 (gene 6288)
The assay can be described thus: BSK_CASM3C_SAA: BioMAP Diversity Plus: CASM3C Assay for serum amyloid A (SAA) Biomarker Activity (AID 2283049).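 Further: SAA protein level quantified by ELISA.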 The following applies: primary human coronary artery smooth muscle cells; actives raise or lower the signal.

A short description of assay [10]: BSK_CASM3C_SRB: Viability Assessment in the BioMAP Diversity Plus: CASM3C Assay (AID 2283050).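 Further: total protein by SRB staining as cytotoxicity measure in parallel cultures; cells exposed to compound for 24 h.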 Conditions: primary human coronary artery smooth muscle cells.

The structures appear in SMILES notation. Values joined by “and” are separate entries in the source; they are usually repeats but may differ in a detail not shown here. Equal entries are not always repeated. Where a structure was tested more than once in an assay, its records may differ in their call. Active and inactive are the calls of the source. How the source made its calls: active means hit-call score of the fitted dose curve at least 0.9, where 1 is the maximum; inactive means score below 0.9.

For `CCN(CCO)S(=O)(=O)C(F)(F)C(F)(F)C(F)(F)C(F)(F)C(F)(F)C(F)(F)C(F)(F)C(F)(F)F`, the outcome in [1], in assay [2], in assay [3], in [4], in assay [6] and in [9] was inactive. Moreover, the AC50 (as a rule, the midpoint of the concentration-response curve, whichever way the signal moves) is 15.6 µM (active) in assay [3]; 35.3 µM (active) in [4]; 7.08 µM (active) and 8.16 µM (active) in assay [5]; 15.5 µM (active) and 16.5 µM (active) in assay [7]; 8.09 µM (active) and 7.66 µM (active) in assay [8]; 7.99 µM (active) in assay [9]. Besides, the AC50 in assay [10] was 19.2 µM (active) and 9.12 µM (active).

Turning to `O=C1C=CC(=O)N1c1ccc(Cc2ccc(N3C(=O)C=CC3=O)cc2)cc1`, the AC50 was 3.46 µM (active) in [1]; 11 µM (active) in [2]; 2.88 µM (active) in [3]; 5.07 µM (active) in assay [4]; 2.03 µM (active) in [5]; 4.19 µM (active) in assay [6]. The AC50 in assay [7] is 0.688 µM (active); in assay [8], 5.42 µM (active); in assay [9] it was 3.21 µM (active); in [10], 4.31 µM (active).

Take `C[C@]12CC[C@H]3C(=CCc4cc(O)ccc43)[C@@H]1CCC2=O`: the outcome in assay [1], in assay [2], in assay [3], in assay [4], in assay [6] and in assay [7] was inactive. For the same compound, the result in assay [8], in assay [9] and in assay [10] was inactive. Further, the AC50 in assay [5] is 14.3 µM (active).

Take `CN(C(=O)C(F)(F)C(F)(F)C(F)(F)F)[Si](C)(C)C`: the outcome in assay [1], in assay [2], in assay [3], in [4], in assay [5] and in [6] was inactive. For the same compound, the outcome in assay [7], in assay [8], in assay [9] and in assay [10] was inactive.

As for `C=CC(=O)OCCC(F)(F)C(F)(F)C(F)(F)C(F)(F)F`, the result in assay [1], in assay [2], in assay [3], in assay [4], in assay [5] and in [6] was inactive. Moreover, the outcome in [7], in assay [9] and in assay [10] was inactive. Besides, the AC50 in [7] was 15 µM (active); in assay [8], 41.1 µM (active) and 30 µM (active).

For the compound `C=C(C)C(=O)OCC(F)(F)C(F)(F)C(F)(F)C(F)F`, the result in [1], in assay [2], in assay [3], in assay [4], in assay [5] and in assay [6] was inactive. The result in [7], in assay [8], in assay [9] and in assay [10] was inactive.

With `O=S(=O)(OCC(F)(F)F)C(F)(F)C(F)(F)C(F)(F)C(F)(F)F`, the outcome in [1], in assay [2], in assay [3], in assay [4], in assay [5] and in assay [6] was inactive. In addition, the result in assay [7], in [8], in assay [9] and in assay [10] was inactive. For the same compound, the AC50 in assay [8] is 30 µM (active); in assay [9] it was 0.653 µM (active).

On to `CC(C)(C)c1cc(CCC(=O)NCCCCCCNC(=O)CCc2cc(C(C)(C)C)c(O)c(C(C)(C)C)c2)cc(C(C)(C)C)c1O`, for which the result in assay [1], in [2], in assay [3], in assay [4], in assay [5] and in [7] was inactive. Moreover, the result in assay [8], in assay [9] and in assay [10] was inactive. In addition, the AC50 in [6] is 0.824 µM (active).

In the case of `CNS(=O)(=O)C(F)(F)C(F)(F)C(F)(F)C(F)(F)C(F)(F)C(F)(F)C(F)(F)C(F)(F)F`, the AC50 in assay [1] was 220 nM (active) and 654 nM (active); in assay [7], 35.4 µM (active). Besides, the result in [2], in [3], in assay [4], in assay [5], in assay [6] and in [7] was inactive. In addition, the outcome in [8], in assay [9] and in assay [10] was inactive.

Consider `O=C(O)C(F)(F)OC(F)(F)C(F)(F)OC(F)(F)C(F)(F)OC(F)(F)F`, for which the outcome in assay [1], in assay [2], in [3], in assay [4], in assay [5] and in [6] was inactive. Further, the outcome in [7], in [8], in assay [9] and in [10] was inactive.

For `O=C(F)C1(F)C(F)(F)C(F)(F)C(F)(F)C(F)(F)C1(F)F`, the outcome in assay [1], in assay [2], in assay [3], in assay [4], in [5] and in assay [6] was inactive. Moreover, the outcome in assay [7], in assay [8], in assay [9] and in [10] was inactive.

Turning to `Cc1ccc(S(=O)(=O)C(I)I)cc1`, the AC50 in [1] was 5.4 µM (active); in assay [2], 3.52 µM (active); in assay [3] it was 2.61 µM (active); in assay [4], 2.17 µM (active); in [6], 2.78 µM (active); in assay [7], 1.37 µM (active). For the same compound, the results for the half-maximal activity concentration (AC50) in assay [8], in assay [9] and in [10] were 5.05 µM (active), 0.987 µM (active) and 3.42 µM (active), respectively. Also, in [5], the outcome was inactive.

On to `O=C(Cl)C(F)(F)C(F)(F)C(F)(F)C(F)(F)C(F)(F)C(F)(F)C(F)(F)F`, for which the outcome in [1], in assay [2], in assay [3], in assay [4], in assay [5] and in assay [6] was inactive. Further, the outcome in assay [7], in assay [8], in [9] and in assay [10] was inactive.

As to `C=CC(=O)OCC(F)(F)C(F)(F)C(F)(F)COC(=O)C=C`, the AC50 is 15.4 µM (active) and 11.4 µM (active) in assay [1]; 26.6 µM (active) and 22.5 µM (active) in assay [2]; 38.6 µM (active) and 27.7 µM (active) in assay [3]; 40.1 µM (active) and 34.8 µM (active) in assay [4]; 42.2 µM (active) and 42.9 µM (active) in [5]; 44.3 µM (active) and 42.5 µM (active) in assay [6]. Moreover, the AC50 in assay [7] is 8.23 µM (active) and 8.81 µM (active); in assay [8], 27.1 µM (active) and 25.4 µM (active); in assay [9] it was 41.4 µM (active) and 33.7 µM (active); in assay [10], 44.9 µM (active) and 28.3 µM (active).

As for `NC(=O)C(F)(F)C(F)(F)C(F)(F)F`, the outcome in assay [1], in [2], in assay [3], in assay [4], in assay [5] and in assay [6] was inactive. The result in [7], in [8], in assay [9] and in [10] was inactive.

In the case of `O=C(O)C(F)(F)C(F)(F)C(F)(F)C(F)(F)C(F)(F)C(F)(F)C(F)F`, the outcome in assay [1], in [2], in assay [3], in assay [4], in [5] and in [6] was inactive. Moreover, the result in [7], in assay [8], in [9] and in assay [10] was inactive.

The values are drawn from PubChem BioAssay (EPA / NIEHS).
